# High-throughput results deposited in PubChem by National Center for Advancing Translational Sciences (NCATS).
# TGFb SMAD3 inh – qHTS for Inhibitors of TGF-b; HepG2 CAGA-GFP TGF-b/SMAD3 reporter, GFP fluorescence, 18 h; TGF-beta stimulated, 500 pg/mL final; Potency, µM (top dose mostly 46.1 µM), hits mostly inhibitors; hit rate 1.2% among 410,000; AID 588855, 2011; further: nearly all actives have a fitted effect of over 65% in size
#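 Per well, imaged GFP fluorescence of HEPG2 CAGA-GFP cells gives the signal; cells get compound, then TGF-beta (500 pg/mL final), 18 h at 37 degrees C; %Activity versus -TGF-beta and +DMSO controls.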
# IL1B secr inh – qHTS for Inhibitors of Inflammasome Signaling: IL-1-beta AlphaLISA Primary Screen. THP-1 LPS/ATP IL-1B secretion, AlphaLISA, 16 h; active compounds read low. activity change, % at 57.5 µM. hit rate 4.7% among 360,000. AID 743279, 2014; in the data active means activity change below about -50%; inconclusive means mostly about -30% to -49%
#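 THP-1 cells pretreated 1 hr with compounds (up to 57.5 uM final), then stimulated with LPS (250 ng/mL final) plus ATP (1.25 mM final); secreted IL-1B measured by AlphaLISA after 16 hr, decreased signal indicating inhibition.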
# DT40 TDP1 CPT – qHTS for Inhibitors of human tyrosyl-DNA phosphodiesterase 1 (TDP1): qHTS in cells in presence of CPT; hit rate 12% among 420,000; Potency, µM (series often up to 46.2 µM), usual class: inhibitors; chicken DT40 Tdp1-/-;hTDP1 cells + 20 nM CPT, ATP luminescence, 48 h; AID 686979, 2013; further: nearly all actives have a fitted effect of over 55% in size
#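 Cell growth measured by CellTiter-Glo luminescence after a minimum 48 h, 37 C compound exposure with 20 nM CPT in Tdp1-knockout DT40 cells stably expressing hTDP1, seeded 400/well; qHTS titration format.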
# HepG2 viability – qHTS for Inhibitors of TGF-b: Cytotox Counterscreen | HepG2 CAGA-GFP viability, ATP luminescence, 18 h | Potency, µM (doses to about 46.1 µM), usual class: cytotoxic | hit rate 0.76% among 410,000 | AID 588856, 2011
#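 HepG2 CAGA-GFP cells (1000/well, DMEM with 1% FBS) received compound, then TGF-beta at 500 pg/mL final, and were incubated 18 hours at 37 degrees C. Viability was read by CellTiter-Glo luminescence. Media-only wells were set as complete cell-killing and DMSO as no toxicity.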
# TDP1 cell noCPT – qHTS for Inhibitors of human tyrosyl-DNA phosphodiesterase 1 (TDP1): qHTS in cells in absence of CPT; DT40 Tdp1-/- hTDP1 cells, no CPT, ATP luminescence, 48 h; Potency, µM (highest dose often 46.2 µM), usual class: inhibitors; hit rate 15% among 420,000; AID 686978, 2013; further: nearly all actives have a fitted effect of over 55% in size
#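 Stably hTDP1-transfected Tdp1-null chicken DT40 cells were treated with library compounds minus camptothecin and grown for at least 48 hr at 37 °C, after which cellular ATP was quantified by luminescence.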
# S-ASM inh – Inhibitors of Secretory Acid Sphingomyelinase (S-ASM): qHTS; Sphingomyelin phosphodiesterase (Homo sapiens), P17405; placental ASM, HMU-PC fluorogenic substrate, 60 min; Potency, µM (series often up to 57.5 µM), hits mostly inhibitors; hit rate 0.006% among 340,000; AID 504937, 2011
# Target sequence (P17405 47-631 limits assumed): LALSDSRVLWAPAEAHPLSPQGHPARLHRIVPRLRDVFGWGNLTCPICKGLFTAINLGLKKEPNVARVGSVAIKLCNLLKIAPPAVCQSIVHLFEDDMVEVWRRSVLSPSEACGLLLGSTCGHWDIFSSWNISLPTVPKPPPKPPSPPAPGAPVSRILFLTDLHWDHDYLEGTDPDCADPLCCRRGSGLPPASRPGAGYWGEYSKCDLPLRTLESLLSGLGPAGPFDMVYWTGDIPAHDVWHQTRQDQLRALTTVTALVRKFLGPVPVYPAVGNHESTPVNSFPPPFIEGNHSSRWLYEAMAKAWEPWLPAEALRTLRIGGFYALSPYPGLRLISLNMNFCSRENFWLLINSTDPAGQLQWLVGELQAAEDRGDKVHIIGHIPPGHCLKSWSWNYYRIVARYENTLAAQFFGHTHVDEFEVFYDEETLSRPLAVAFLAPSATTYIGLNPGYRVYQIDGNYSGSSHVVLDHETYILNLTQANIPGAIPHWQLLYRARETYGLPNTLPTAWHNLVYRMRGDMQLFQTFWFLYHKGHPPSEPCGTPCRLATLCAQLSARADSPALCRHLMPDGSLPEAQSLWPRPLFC
#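 Steps: dispense placental human ASM, pin compound, wait 10 min at room temperature, add HMU-PC0 substrate at 9 uM final, incubate 60 min at 37 °C, add stop solution raising pH to 10, read fluorescence.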
# Hits are given with their value; 0 = inactive; ? = inconclusive; - = not tested or not shown. This is a sample that favours compounds with a hit; in the whole collection about 19% have one here. Unless noted, the call rests on the fitted dose curve; in most records, active means well fitted curve in the direction sought with a large enough effect; inconclusive means small, poorly fitted or top-dose-only effect, or another doubt; inactive means no such curve, though single readings can be large; an effect the other way counts as inactive or inconclusive.
SMILES,TGFb SMAD3 inh,IL1B secr inh,DT40 TDP1 CPT,HepG2 viability,TDP1 cell noCPT,S-ASM inh
CS(=O)(=O)N(CC(=O)Nc1ccc(Br)cc1F)C1CCCCC1,0,0,?,0,9.2µM,0
CCCCN(C)CCNC(=O)c1ccc2c(=O)n(CCc3ccccc3)c(=O)[nH]c2c1,0,-,13µM,0,23µM,-
CC1=CC2=NC(=O)/C(=C\c3cc(C)n(-c4ccccc4F)c3C)C(=N)N2O1,0,0,0,0,29µM,0
Brc1ccc(C2=CC(c3cccs3)n3ncnc3N2)cc1 (stereo unspecified),0,0,?,0,7.3µM,0
COc1cc(CNC(=O)Nc2nnc([C@@H]3C[C@H](O)[C@@H](CO)O3)s2)cc(OC)c1OC,0,0,0,0,0,-
O=C(CSc1nnc(NC(=O)c2ccco2)s1)Nc1ccc2c(c1)OCCO2,0,0,0,0,0,0
CCCCN(C)CCNC(=O)c1cc(-c2ccc(Cl)s2)nc2ccccc12,0,-,23µM,0,23µM,-
O=C(O)Cc1ccc(-n2cccc2)cc1,0,0,0,0,0,0
O=C(Oc1cc(=O)oc2c1c(=O)n1c3c(cccc23)CC1)c1ccc(F)cc1,0,-,0,0,23µM,0
O=C(Nc1ccc(F)c(Cl)c1)N1CCC2(CC1)Oc1ccccc1C(=O)N2Cc1ccccc1F,-,-,?,0,11.6µM,-
O=C(COC(=O)c1cccnc1Cl)Nc1cccc(S(=O)(=O)N2CCCCC2)c1,0,0,0,0,0,0
CC1Cc2cc(S(=O)(=O)N3CCN(C)CC3)ccc2N1C(=O)C1CC1 (stereo unspecified),0,0,0,0,0,0
CCOC(=O)c1c(C)[nH]c(C(=O)OCC(=O)c2ccccc2)c1C,0,0,?,0,?,0
O=C(CC1OCC2CCCN2C1=O)Nc1ccc([N+](=O)[O-])cc1 (stereo unspecified),0,?,16µM,0,?,0
COc1ccc(C(C)(C)C)cc1NC(=O)Cn1cnnn1,0,0,0,0,0,0
Cc1noc(-c2ccccc2OCC(=O)Nc2ccccc2[N+](=O)[O-])n1,?,-,?,0,?,-
CN1C(=O)C(O)(CC(=O)/C=C/C=C/c2ccccc2)c2ccccc21 (stereo unspecified),0,?,?,0,?,0
Cn1c(/C(C#N)=C(\O)c2ccc([N+](=O)[O-])cc2)nc2ccccc21,0,0,?,0,18.4µM,0
Cc1cc(=O)oc2cc(OCC3CC(c4ccc(Br)cc4)=NO3)ccc12 (stereo unspecified),0,0,?,0,16.4µM,0
CCC(=O)N1CCc2cc(S(=O)(=O)NCCC(=O)Nc3ccc(C)cc3C)ccc21,?,-,?,0,23µM,-
CCN(Cc1ccccc1)C(=O)CN1C(=O)CSc2ccc(S(=O)(=O)N(CC)CC)cc21,0,-,?,0,?,-
C/C(=N\NC(=O)c1ccc(C)cc1)c1c(C)[nH]n(-c2ccccc2)c1=O,?,0,4.61µM,0,4.11µM,0
CCN1CCc2nc3sc(C(=O)c4ccc(F)cc4)c(N)c3cc2C1,0,-,?,0,23µM,-
C=CCN1C(=O)/C(=C\c2ccc(Cl)cc2)N=C1SCC(=O)NCCC,0,0,0,0,0,0
Cc1ccc(-c2ccc(/C=N/n3cnnc3)o2)cc1Cl,0,0,0,0,0,0
SMILES,TGFb SMAD3 inh,IL1B secr inh,DT40 TDP1 CPT,HepG2 viability,TDP1 cell noCPT,S-ASM inh
COCCCNc1ncnc2sc(C(=O)N3CCOCC3)c(C)c12,-,-,0,-,0,-
Cc1cccc2sc(NC(=O)C3=NN(c4ccccc4)C(=O)CC3)nc12,0,0,0,0,?,0
Cc1ccc(C(=O)NC2CCS(=O)(=O)C2)cc1S(=O)(=O)N1CCCC1 (stereo unspecified),0,0,0,0,0,0
CC(=O)c1ccc(NC(=O)c2cc3c(=O)oc4ccc(C)cc4c3s2)cc1,0,-,0,0,0,-
CC(Sc1nnc(-c2ccccc2)c(-c2ccccc2)n1)C(=O)NCC1CCCO1 (stereo unspecified),0,0,?,0,23µM,0
Cc1onc(-c2c(Cl)cccc2Cl)c1C(=O)N=S(C)(=O)c1ccccc1 (stereo unspecified),0,-,0,0,0,0
COc1cccc(CNc2nc3cc(-c4ccccc4)sc3c(=O)n2C)c1OC,?,0,16µM,10µM,29µM,-
Cc1ccc(-c2nc3sc(CCNC(=O)c4ccc(Br)o4)c(C)n3n2)cc1,17.8µM,-,?,0,29.1µM,-
CCc1ccccc1NC(=O)C1(C)Cc2ccccc2C(=O)O1 (stereo unspecified),0,-,0,0,0,-
Cn1c2c(c(=O)[nH]c1=O)C(c1ccc(O)cc1)C1=C(N2)c2ccccc2C1=O (stereo unspecified),0,?,10µM,0,23µM,0
CN1CCN(CC(=O)Nc2cc(N(C)C)nc3ccccc23)CC1,0,-62,0,0,0,0
C(=C\c1ccccc1)/CN1CCN(C(c2ccnc3ccccc23)c2nnnn2C2CCCC2)CC1 (stereo unspecified),10µM,0,?,0,14.6µM,-
Cc1cccc(S(=O)(=O)NC(=O)C2(C)CCN2C(=O)CC2CCCCC2)c1 (stereo unspecified),0,0,0,0,0,-
CCC(NS(=O)(=O)c1cccs1)c1ccc(C)cc1 (stereo unspecified),0,0,0,0,?,0
CCOC(=O)C1(Cc2cccc(OC)c2)CCN(Cc2cccc(OC)c2OC)CC1,?,-65,?,0,18µM,0
CCOCCCNC(=O)c1ccc(-n2c(-c3ccccc3)cc3c2CCCCC3)cc1,?,-,0,0,?,-
COc1ccc(N2CCN(C(=O)CN(c3cccc(OC)c3)S(=O)(=O)c3ccccc3)CC2)cc1,0,0,21µM,0,15µM,?
